Our source for the growth values is PubChem BioAssay (NCI).

Test systems include DU-145 prostate; K-562 leukemia; MALME-3M melanoma; MDA-MB-231 breast; RXF 393 renal; SF-268 CNS; SF-295 CNS; SF-539 CNS; UACC-257 melanoma; M14 melanoma; HCT-15 colon; SNB-75 CNS; SNB-19 CNS; U251 CNS; PC-3 prostate; SK-MEL-5 melanoma; UACC-62 melanoma; LOX IMVI melanoma; SK-MEL-28 melanoma; HT29 colon.
Common to all, as to experiment: NCI-60 one-dose screen, 48 h (100 = growth as untreated, 0 = no growth, -100 = all killed)
Settings in all cases: 10 µM

The structures appear in SMILES notation. The panel holds about 83,000 compounds, 20% with a hit somewhere; the sample as a whole holds those more often.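 Values shown are percent growth following 48 h exposure of cells in 96-well plates to a single concentration of compound; below 10 was considered active.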 A number with no mark means an inactive call. The source made the active and inactive calls.

For `COc1ccc(/C=C2\CCC3C(CCCC34OCCO4)C2=O)cc1` (stereo not given), the growth in the experiment with DU-145 prostate was 87.6%; in the experiment on K-562 leukemia, 39.7%; in the experiment on MALME-3M melanoma, 70.5%; in the experiment with MDA-MB-231 breast, 96%; in the experiment with RXF 393 renal it was 96.6%; in the experiment on SF-268 CNS, 97.2%. Moreover, the growth with SF-295 CNS was 107%; in the experiment with SF-539 CNS, 88.8%; in the experiment on UACC-257 melanoma, 91%; in the experiment on M14 melanoma, 95.6%; with HCT-15 colon it was 66.2%; in the experiment with SNB-75 CNS, 105%. The growth in the experiment on SNB-19 CNS is 90.1%; in the experiment with U251 CNS, 99.2%; with PC-3 prostate it was 86.4%; with SK-MEL-5 melanoma, 87.3%; in the experiment with UACC-62 melanoma, 81%; in the experiment on LOX IMVI melanoma, 80.8%. Further, the growth in the experiment with SK-MEL-28 melanoma is 95.1%.

Turning to `O=C1/C(=C/c2ccc(O)cc2)Cc2ccc(Cl)cc21`, the growth was 111% in the experiment with DU-145 prostate; 81.8% in the experiment with K-562 leukemia; 106% in the experiment with MALME-3M melanoma; 61.5% with MDA-MB-231 breast; 59.7% with RXF 393 renal; 95.9% in the experiment with SF-268 CNS. For the same compound, the growth was 92.3% in the experiment with SF-295 CNS; 82.6% in the experiment on SF-539 CNS; 86% with UACC-257 melanoma; 82.5% in the experiment with M14 melanoma; 89.2% with HCT-15 colon; 110% in the experiment with HT29 colon. Moreover, the growth with SNB-75 CNS was 73.4%; in the experiment on U251 CNS, 95.8%; in the experiment with PC-3 prostate it was 92.6%; in the experiment with SK-MEL-5 melanoma it was 79.3%; in the experiment on UACC-62 melanoma, 77.3%; with LOX IMVI melanoma, 84.2%. Further, the growth with SK-MEL-28 melanoma was 114%.

For `COc1ccc2nc(-c3ccccc3)cc(C(C)=O)c2c1`, the growth with DU-145 prostate was 107%; in the experiment on K-562 leukemia, 84.1%; in the experiment with MALME-3M melanoma, 86.5%; with MDA-MB-231 breast, 89.5%; in the experiment with RXF 393 renal, 102%; in the experiment with SF-268 CNS, 96.1%. Moreover, the growth was 96.3% with SF-295 CNS; 86.1% in the experiment with SF-539 CNS; 99.9% in the experiment with UACC-257 melanoma; 95.3% in the experiment with M14 melanoma; 94.9% with HCT-15 colon; 79.7% with SNB-75 CNS. Moreover, the growth is 101% in the experiment with SNB-19 CNS; 99.1% in the experiment with U251 CNS; 84.4% in the experiment with PC-3 prostate; 98.5% with SK-MEL-5 melanoma; 91.1% in the experiment on UACC-62 melanoma; 92.2% in the experiment on LOX IMVI melanoma. Also, the growth in the experiment on SK-MEL-28 melanoma is 108%.

Take `C=CCOc1ccc2c(c1)CC=C1[C@@H]2CC[C@]2(C)C(=O)/C(=N/O)C[C@@H]12`: the growth in the experiment with DU-145 prostate is 91.7%; in the experiment with K-562 leukemia, 8.09% (active); in the experiment with MALME-3M melanoma, 96.2%; in the experiment with MDA-MB-231 breast, 90.2%; in the experiment with RXF 393 renal, 53.7%; in the experiment on SF-268 CNS it was 76.3%. The growth was 64.3% with SF-295 CNS; 46.1% with SF-539 CNS; 117% with UACC-257 melanoma; 79.4% in the experiment with M14 melanoma; 15% in the experiment with HCT-15 colon; 115% with SNB-75 CNS. The growth is 104% with SNB-19 CNS; 89.5% in the experiment with U251 CNS; 87% in the experiment with PC-3 prostate; 84.7% in the experiment with SK-MEL-5 melanoma; 108% in the experiment with UACC-62 melanoma; 66.9% in the experiment with LOX IMVI melanoma. Besides, in the experiment with SK-MEL-28 melanoma, the growth is 105%.

For `COc1ccc2oc(=O)cc(C(c3ccc[nH]3)c3ccc[nH]3)c2c1`, the growth with DU-145 prostate was 13.3%; in the experiment with K-562 leukemia it was 4.44% (active); in the experiment with MALME-3M melanoma it was 49.6%; with MDA-MB-231 breast, 13.2%; in the experiment on RXF 393 renal it was -31.3% (active); in the experiment on SF-268 CNS, 18.7%. The growth is 6.39% (active) in the experiment on SF-295 CNS; 1.28% (active) in the experiment on SF-539 CNS; 32.5% in the experiment with UACC-257 melanoma; 8.91% (active) in the experiment on M14 melanoma; 9.01% (active) in the experiment on HCT-15 colon; 29.6% in the experiment with SNB-75 CNS. Also, the growth with SNB-19 CNS is 22.1%; with U251 CNS, -7.61% (active); in the experiment with PC-3 prostate, 20.3%; with SK-MEL-5 melanoma, -31.4% (active); with UACC-62 melanoma, 30.7%; with LOX IMVI melanoma it was 7.59% (active). The growth in the experiment with SK-MEL-28 melanoma was 37.7%.

For `COc1cc(CSc2nc3ccc(C)cc3c(=O)n2Cc2ccccc2)cc(OC)c1OC`, the growth in the experiment with DU-145 prostate was 9.78% (active); in the experiment on K-562 leukemia, 13.8%; with MALME-3M melanoma, 30.1%; with MDA-MB-231 breast, 44.4%; in the experiment with RXF 393 renal, -16.9% (active); in the experiment on SF-268 CNS, 51.5%. The growth in the experiment with SF-295 CNS is 31%; in the experiment on SF-539 CNS, -16.4% (active); in the experiment on UACC-257 melanoma, 47.4%; in the experiment on M14 melanoma, 35.6%; with HCT-15 colon it was 29.2%; in the experiment with SNB-75 CNS, -4.08% (active). Also, the growth in the experiment with SNB-19 CNS is 58.1%; in the experiment with U251 CNS it was 33.1%; in the experiment with SK-MEL-5 melanoma, 17.8%; in the experiment with UACC-62 melanoma it was 21.4%; in the experiment on LOX IMVI melanoma it was 39.8%; in the experiment on SK-MEL-28 melanoma, 52%.

On to `COc1ccc(-c2nc(-c3ccccc3)c(-c3ccccc3)[nH]2)cc1OC1CCCC1`, for which the growth in the experiment on DU-145 prostate is 86.4%; with K-562 leukemia, 31.6%; with MALME-3M melanoma, 103%; in the experiment with MDA-MB-231 breast, 18.7%; with RXF 393 renal it was 13.7%; with SF-268 CNS it was 73.7%. In addition, the growth is 52.9% in the experiment with SF-295 CNS; 63.3% in the experiment with SF-539 CNS; 79.9% in the experiment with UACC-257 melanoma; 56.1% in the experiment on M14 melanoma; 19.8% with HCT-15 colon; 35.5% in the experiment with HT29 colon. Moreover, the growth was 70.5% in the experiment with SNB-75 CNS; 39.1% in the experiment with U251 CNS; 67.7% in the experiment with SK-MEL-5 melanoma; 57% in the experiment on UACC-62 melanoma; 24.3% in the experiment with LOX IMVI melanoma; 79.4% in the experiment on SK-MEL-28 melanoma.

For the compound `N#C/C(=C/c1cc([N+](=O)[O-])ccc1Cl)C(N)=O`, the growth is 92.7% in the experiment with DU-145 prostate; 38.8% with K-562 leukemia; 99% in the experiment on MALME-3M melanoma; 111% in the experiment with MDA-MB-231 breast; 99.2% with RXF 393 renal; 96.4% in the experiment with SF-268 CNS. Also, the growth is 98.1% with SF-295 CNS; 101% in the experiment with SF-539 CNS; 97.8% in the experiment with UACC-257 melanoma; 88.8% in the experiment on M14 melanoma; 80.3% with HT29 colon; 88.9% in the experiment on SNB-75 CNS. The growth is 99.7% in the experiment on SNB-19 CNS; 93.6% in the experiment with U251 CNS; 88.7% in the experiment on PC-3 prostate; 98.8% in the experiment on SK-MEL-5 melanoma; 104% with UACC-62 melanoma; 68.8% in the experiment on LOX IMVI melanoma. Besides, the growth in the experiment with SK-MEL-28 melanoma was 105%.
